Each structure is given as a SMILES string. Results filed as inconclusive are left out. Activity calls are given as the source filed them. The call rests on the fitted dose curve; in most records, active means well fitted cell-killing curve with a large enough effect; inconclusive means small, poorly fitted or top-dose-only effect; inactive means flat fitted curve, though single readings scatter.

The test in a line: HPAF-II Cancer Cell Toxicity qHTS against the NCATS CANVASS Library (AID 1347346). Further: nearly all actives have a fitted effect of over 55% in size. The note with it: HPAF-II viability, CellTiter-Glo ATP luminescence, 72 h; series mostly up to 38.3 µM. In short, it runs like this: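 Luminescence from CellTiter-Glo, added after 72 h compound exposure and a 15 min room-temperature incubation, served as the viability readout. HPAF-II cells (1000/well) received an 11-point concentration series.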
Background: qHTS replaces the single test concentration by a dilution series.

For the compound `CC(C)c1ccc2c(c1)CCC1[C@](C)(C(=O)O)CCC[C@]21C` (some centres not stated), the compound was called inactive.

On to `C/C(=C\CC/C(C)=C/CC[C@]1(C)CCc2cc(O)cc(C)c2O1)CC/C=C(\C)C(=O)O`, for which the compound was classed as inactive.
